# From PubChem BioAssay
# Active and inactive are the calls of the source.
# Key:
# [1] = E. coli DRC41 culture turbidity changes, primary screen, E. coli filamentation inducer project, strain DRC41, OD650, 48 h (AID 1152);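 further: E. coli MC1000 strain DRC41 lacking acrAB efflux pump and sulA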; conditions: E. coli DRC41 (acrAB sulA), higher = more signal, called active from +8 up or from −8 down
# [2] = small-molecule binders of probe aLefty1, primary screen, biochemical, small-molecule microarray, 635/667 nm fluorescence (AID 1153); conditions: higher = more signal;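 further: score merges spot fluorescence with signal-to-noise ratio from the scanned slide images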
# [3] = PSAC antagonists in infected red cells, primary screen, cell-based, P. falciparum Indochina, OD700, 1 h (AID 1154); conditions: P. falciparum Indochina infected RBC osmotic lysis, higher = more signal, called active from +8 up or from −8 down
# [4] = PSAC antagonists in infected red cells, primary screen, cell-based, P. falciparum Indochina, OD700, 2 h (AID 1155);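 further: lysis reports solute entry through the parasite surface anion channel PSAC; channel blockers reduce lysis of infected cells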; conditions: P. falciparum Indochina infected erythrocytes, osmotic lysis OD700; higher = more signal, called active from +8 up or from −8 down
# [5] = osmotic lysis modulators in infected erythrocytes, primary screen, PSAC antagonist project, cell-based, P. falciparum Indochina, OD700, 3 h (AID 1156); conditions: higher = more signal, called active from +8 up or from −8 down
# [6] = PSAC antagonists in infected red cells, primary screen, cell-based, P. falciparum Indochina, OD700, 18 h (AID 1157); conditions: P. falciparum Indochina infected erythrocytes, osmotic lysis OD700, 18 h; higher = more signal, called active from +8 up or from −8 down
# [7] = modulators of S6 phosphorylation in cells, primary screen, cell-based, A549, cytoblot, luminescence, serum-stimulated (AID 1158); conditions: A549 phospho-S6 cytoblot, 5 h, higher = more signal;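 further: serum-stimulated A549 lung adenocarcinoma cells; signal is phosphorylated S6 detected by cytoblot immunostaining with HRP secondary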
# [8] = target: NADPH oxidase 2 (Homo sapiens) (UniProt P04839); assay: NOX2-dependent H2O2 signal modulators, primary screen, NOX inhibitor project, cell-based, HEK293-NOX2, PMA-stimulated, Amplex Red fluorescence (AID 1159); conditions: 45 min, higher = more signal, called active from +8 up or from −8 down; further: test concentration not given here
# NADPH oxidase 2 (Homo sapiens), sequence (P04839 whole entry, looked up): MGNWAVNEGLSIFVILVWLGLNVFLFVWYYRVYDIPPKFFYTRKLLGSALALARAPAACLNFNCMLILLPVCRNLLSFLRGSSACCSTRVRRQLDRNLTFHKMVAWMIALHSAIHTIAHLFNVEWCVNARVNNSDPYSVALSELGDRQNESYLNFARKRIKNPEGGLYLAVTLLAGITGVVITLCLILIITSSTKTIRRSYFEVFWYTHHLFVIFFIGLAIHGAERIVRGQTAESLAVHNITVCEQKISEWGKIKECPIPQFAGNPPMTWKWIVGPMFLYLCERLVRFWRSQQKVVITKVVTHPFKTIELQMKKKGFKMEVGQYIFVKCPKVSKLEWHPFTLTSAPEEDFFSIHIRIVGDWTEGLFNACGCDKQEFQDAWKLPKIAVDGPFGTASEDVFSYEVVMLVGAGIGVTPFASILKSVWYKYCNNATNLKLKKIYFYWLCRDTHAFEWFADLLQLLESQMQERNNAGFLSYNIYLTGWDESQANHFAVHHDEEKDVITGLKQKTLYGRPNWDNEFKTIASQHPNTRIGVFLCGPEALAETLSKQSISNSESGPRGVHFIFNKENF
# [9] = target: NADPH oxidase 4 (Homo sapiens) (UniProt Q9NPH5); assay: NOX4-dependent H2O2 signal modulators, primary screen, NOX inhibitor project, cell-based, HEK293-NOX4, tetracycline-induced, Amplex Red fluorescence (AID 1160); conditions: 45 min, higher = more signal, called active from +8 up or from −8 down
# NADPH oxidase 4 (Homo sapiens), sequence (Q9NPH5 whole entry, looked up): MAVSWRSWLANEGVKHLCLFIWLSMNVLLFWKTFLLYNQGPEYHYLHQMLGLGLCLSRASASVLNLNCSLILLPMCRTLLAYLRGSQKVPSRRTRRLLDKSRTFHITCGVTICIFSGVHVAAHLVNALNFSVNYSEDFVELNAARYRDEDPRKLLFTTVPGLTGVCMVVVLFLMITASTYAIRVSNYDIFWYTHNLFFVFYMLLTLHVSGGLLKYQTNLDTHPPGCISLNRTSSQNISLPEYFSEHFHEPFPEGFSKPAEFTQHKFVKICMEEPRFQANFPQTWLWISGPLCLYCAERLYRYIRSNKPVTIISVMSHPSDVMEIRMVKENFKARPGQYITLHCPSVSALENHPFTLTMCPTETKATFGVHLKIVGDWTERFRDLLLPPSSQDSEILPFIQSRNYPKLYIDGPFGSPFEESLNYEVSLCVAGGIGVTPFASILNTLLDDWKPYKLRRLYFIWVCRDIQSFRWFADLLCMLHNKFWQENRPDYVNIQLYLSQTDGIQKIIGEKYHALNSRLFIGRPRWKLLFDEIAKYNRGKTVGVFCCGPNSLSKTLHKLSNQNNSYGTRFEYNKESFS
# [10] = target: NADPH oxidase 5 (Homo sapiens) (UniProt Q96PH1); assay: NOX5-dependent H2O2 signal modulators, primary screen, NOX inhibitor project, cell-based, HEK293-NOX5, Amplex Red fluorescence (AID 1161); conditions: HEK293-NOX5, ionomycin, 45 min, higher = more signal
# NADPH oxidase 5 (Homo sapiens), sequence (Q96PH1 whole entry, looked up): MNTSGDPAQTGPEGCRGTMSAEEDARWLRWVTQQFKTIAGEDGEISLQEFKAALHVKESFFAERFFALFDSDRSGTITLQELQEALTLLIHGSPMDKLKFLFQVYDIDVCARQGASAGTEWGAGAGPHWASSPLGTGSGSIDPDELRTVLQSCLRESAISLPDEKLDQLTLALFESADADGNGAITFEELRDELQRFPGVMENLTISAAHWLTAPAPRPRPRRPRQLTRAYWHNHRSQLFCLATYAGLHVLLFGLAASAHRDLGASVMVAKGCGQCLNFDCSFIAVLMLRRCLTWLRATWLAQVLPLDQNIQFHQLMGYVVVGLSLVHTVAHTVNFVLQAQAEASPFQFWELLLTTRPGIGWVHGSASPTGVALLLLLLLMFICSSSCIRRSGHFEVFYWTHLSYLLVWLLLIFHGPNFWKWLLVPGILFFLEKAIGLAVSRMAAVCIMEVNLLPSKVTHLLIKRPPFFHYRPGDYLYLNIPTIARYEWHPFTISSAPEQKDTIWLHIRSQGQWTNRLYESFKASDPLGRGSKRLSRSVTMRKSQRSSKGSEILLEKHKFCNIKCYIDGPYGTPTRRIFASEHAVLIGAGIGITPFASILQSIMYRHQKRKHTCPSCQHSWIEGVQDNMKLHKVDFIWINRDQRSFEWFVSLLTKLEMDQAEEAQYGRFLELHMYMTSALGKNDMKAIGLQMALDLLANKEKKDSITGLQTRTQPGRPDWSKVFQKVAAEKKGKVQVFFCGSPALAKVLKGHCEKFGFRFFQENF
Structure (SMILES),z-score [1],composite z-score [2],z-score [3],z-score [4],z-score [5],z-score [6],z-score [7],z-score [8],z-score [9],z-score [10]
COc1cc2c(cc1O)C(C)N(Cc1cccc(OC(F)(F)F)c1)CC2 (stereo not given),0.126 (inactive),-0.0015,2.96 (inactive),0.328 (inactive),2.09 (inactive),0.573 (inactive),-0.0952,-3.51 (inactive),-2.46 (inactive),-3.03
CO[C@H]1O[C@H](CO)[C@@H](OC(=O)Nc2ccc(Oc3ccccc3)cc2)[C@H](OC(=O)Nc2ccccc2)[C@H]1OC(=O)Nc1ccccc1,0.415 (inactive),0.407,3.14 (inactive),1.09 (inactive),1.4 (inactive),0.766 (inactive),0.696,-0.909 (inactive),-3.18 (inactive),-0.854
CC(C)C[C@@H]1NC(=O)[C@H]2C[C@@H](C(=O)NCCCCCCNC(=O)CS)[C@@H](c3cccc(OCCO)c3)N2C1=O,1.03 (inactive),-0.0523,3.77 (inactive),0.194 (inactive),2.83 (inactive),-0.042 (inactive),-0.0016,1.14 (inactive),0.665 (inactive),-0.112
CCC(CC)C(O)C1C=CC2C(=O)N(c3ccccc3)C(=O)C2N1Nc1ccc(C#N)cc1 (stereo not given),-0.35 (inactive),0.675,15.4 (active),2.91 (inactive),3.47 (inactive),1.51 (inactive),-1.11,-1.49 (inactive),-3.45 (inactive),-3.2
C=CCOC(=O)[C@H]1[C@@H]2C(=O)O[C@@H](c3ccccc3)[C@@H](c3ccccc3)N2[C@@H](c2ccc(OCCOC(=O)[C@@H]3C[C@@H]4C(=O)NCC(=O)N4[C@@H]3c3ccc(O)cc3)cc2)[C@]12C(=O)Nc1ccccc12,2.47 (inactive),0.3,1.77 (inactive),-0.0123 (inactive),0.708 (inactive),-0.513 (inactive),1.14,2.07 (inactive),1.31 (inactive),1.1
COc1ccc(NN2C(C(O)c3ccc(OC)c(OCc4ccccc4)c3)C=CC3C(=O)N(C4CCCCC4)C(=O)C32)cc1 (stereo not given),0.678 (inactive),0.32,4.41 (inactive),1.38 (inactive),0.31 (inactive),1 (inactive),0.0173,-0.195 (inactive),-1.96 (inactive),-0.604
CC(C)C(=C=CC[C@@H](O)c1ccccc1OCCO)C[C@@H](O)c1ccccn1,-0.258 (inactive),0.0437,6.05 (inactive),1.2 (inactive),0.611 (inactive),0.774 (inactive),-0.632,0.216 (inactive),-0.725 (inactive),-1.6
COCCOC(=O)N1C(=O)[C@@]2(c3cc(C#CCC(C(=O)OC)C(=O)OC)ccc31)[C@H](c1ccccc1OCCO)N1[C@H](c3ccccc3)[C@H](c3ccccc3)OC(=O)[C@H]1[C@@H]2C(N)=O,0.483 (inactive),0.479,7.64 (inactive),2.55 (inactive),0.678 (inactive),1.42 (inactive),-0.127,0.821 (inactive),0.383 (inactive),-1.85
CC(C)NC(=O)[C@@H]1c2ccccc2C(=O)N(Cc2ccccc2Cl)[C@H]1c1ccc(CO)cc1,1.09 (inactive),0.509,2.67 (inactive),1.05 (inactive),0.796 (inactive),0.183 (inactive),-0.469,-0.444 (inactive),0.715 (inactive),0.376
O=C1C2C=CC(C(O)c3ccc(B(O)O)cc3)N(Nc3ccccc3)C2C(=O)N1c1ccccc1 (stereo not given),-1.52 (inactive),0.0315,1.07 (inactive),-0.447 (inactive),0.977 (inactive),-0.447 (inactive),0.64,-3.57 (inactive),-5.02 (inactive),-7.63
CC(C)Cc1ccc(CN2CC[C@@H](NS(=O)(=O)c3ccccc3)C2)cc1,-19.2 (active),-0.198,2.49 (inactive),0.408 (inactive),0.306 (inactive),0.574 (inactive),0.709,0.312 (inactive),-0.907 (inactive),-3.68
C[C@]1(C(=O)NCc2ccccc2)c2ccccc2C(=O)N(Cc2ccc(OC(F)(F)F)cc2)[C@H]1c1ccc(CO)cc1,1.17 (inactive),-0.142,3.54 (inactive),-0.18 (inactive),-0.495 (inactive),-0.779 (inactive),0.843,-0.944 (inactive),-1.33 (inactive),-0.499
COc1ccc([Si](C)(C)[C@H]2[C@H](CC(=O)N(CCO)Cc3ccccc3)O[C@@]3(C(=O)N(Cc4cccc(N5CCC5=O)c4)c4ccccc43)[C@@H]2C)cc1,2.2 (inactive),0.356,11.6 (active),1.88 (inactive),-0.614 (inactive),-0.356 (inactive),0.408,0.804 (inactive),0.957 (inactive),1.43
COc1ccc(C#Cc2ccc3c(c2)[C@]2(C(=O)N3)[C@H](c3ccc(O)cc3)N3[C@H](c4ccccc4)[C@H](c4ccccc4)OC(=O)[C@H]3[C@@H]2C(=O)NC[C@H](O)c2ccccc2)cc1,0.735 (inactive),-0.021,1.1 (inactive),1.09 (inactive),0.541 (inactive),0.859 (inactive),-0.193,1.91 (inactive),-0.0599 (inactive),0.22
CN(C)C(=O)[C@@]1(CCC(=O)OC(C)(C)C)N=C(c2ccc(OCCCO)cc2)O[C@H]1c1ccccc1,-0.249 (inactive),0.986,15.9 (active),1 (inactive),1.34 (inactive),-0.976 (inactive),0.837,-2.81 (inactive),-0.618 (inactive),-0.698
COC(=O)[C@@]1(Cc2ccc(F)cc2)[C@H]2c3cc(C(=O)N(C)C)n(CCc4ccccn4)c3C[C@H]2CN1C(=O)c1ccccc1,-0.815 (inactive),1.01,1.81 (inactive),-0.0235 (inactive),0.892 (inactive),-1.66 (inactive),0.402,0.831 (inactive),1.03 (inactive),0.234
CCCNC(=O)[C@@H]1c2ccccc2C(=O)N(Cc2ccccc2)[C@H]1c1ccc(CO)cc1,-0.731 (inactive),-0.0508,1.36 (inactive),-0.325 (inactive),1.41 (inactive),0.0842 (inactive),0.0533,-0.802 (inactive),-1.63 (inactive),-2.53
CCOC(=O)C[C@H]1[C@H](OC(=O)c2ccccc2-c2ccccc2)[C@@H](NC(=O)c2ccc3ccccc3c2)c2cc(OCCCO)ccc2N1C(=O)c1ccc2ccccc2n1,0.0514 (inactive),-0.193,4.5 (inactive),0.759 (inactive),-0.62 (inactive),0.452 (inactive),-0.429,0.349 (inactive),1.08 (inactive),0.803
CC(C)(C)OC(=O)CC[C@@]1(C(=O)NCCN2CCOCC2)N=C(c2ccc(OCCCO)cc2)O[C@@H]1c1ccccc1,1.18 (inactive),0.296,14.8 (active),1.8 (inactive),0.267 (inactive),0.813 (inactive),0.413,0.63 (inactive),1.03 (inactive),1.8
O=C1C=CC(=O)[C@@H]2CC(COc3ccccc3)=C3[C@@H](CCc4ccccc4)OB(O)C[C@@H]3[C@H]12,-0.365 (inactive),0.0491,3.41 (inactive),-0.0365 (inactive),-0.0433 (inactive),0.0107 (inactive),0.0482,-0.511 (inactive),-3.32 (inactive),-5.88
COC(=O)[C@@]1(Cc2ccccc2)[C@H]2c3cc(C(=O)N(C)C)n(Cc4cc(C)n(C)n4)c3C[C@H]2CN1C(=O)c1ccccc1,-1.85 (inactive),0.33,1.11 (inactive),0.234 (inactive),0.452 (inactive),0.396 (inactive),0.251,0.904 (inactive),-0.925 (inactive),-2.11
COCCOC(=O)N1C(=O)[C@@]2(c3cc(C#CCNC(N)=O)ccc31)[C@H](C(=O)N1CCN(c3ncccn3)CC1)[C@H]1C(=O)O[C@H](c3ccccc3)[C@H](c3ccccc3)N1[C@@H]2c1ccccc1OCCO,1.07 (inactive),0.248,2.72 (inactive),1.32 (inactive),0.749 (inactive),0.883 (inactive),0.915,1.99 (inactive),0.756 (inactive),-1.08
COc1ccc(CCNC(=O)[C@@H]2c3ccccc3C(=O)N(Cc3ccc(OC(F)(F)F)cc3)[C@H]2c2ccc(CO)cc2)cc1,-0.989 (inactive),-0.291,4.16 (inactive),0.385 (inactive),2 (inactive),0.623 (inactive),-0.404,-1.69 (inactive),-0.245 (inactive),-3.56
Cc1cc(C)c(C(O)C2C=CC3C(=O)N(c4ccccc4)C(=O)C3N2Nc2ccc(C#N)cc2)c(C)c1 (stereo not given),-0.197 (inactive),0.938,7.4 (inactive),1.27 (inactive),0.742 (inactive),1.27 (inactive),-0.649,0.0492 (inactive),-2.68 (inactive),-2.1
CCOC(=O)C[C@H]1[C@H](OC(=O)Cc2ccc3c(c2)OCO3)[C@@H](NC(=O)C2CCCCC2)c2cc(OCCCO)ccc2N1C(=O)Cc1ccc(OC)cc1,2.31 (inactive),0.405,5.77 (inactive),-0.54 (inactive),-1.21 (inactive),-0.911 (inactive),1.97,-0.00495 (inactive),1.07 (inactive),0.297
